ssDAF12 agonist = S. stercoralis DAF-12 nuclear receptor activators, primary screen, cell-based, luminescence, HEK293, GRIP1 co-expression, lit1-tk-luc; 1% of 370,000 active; Nuclear hormone receptor DAF-12 (Strongyloides stercoralis); HEK293 ssDAF-12/GRIP1 lit1-tk-luc reporter; % of 3 µM dafachronic acid response; activation, % at 6.8 µM;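 active means activation above the mean over all tested compounds plus 3 SD, cut at about 0.9% in these data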;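 further: 0% = DMSO-only wells and 100% = 3 µM delta7-dafachronic acid wells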
hgDAF12 agonist = H. glycines DAF-12 receptor agonists, primary screen, cell-based, luminescence, HEK293, GAL4 fusion, UAS-luciferase. Nuclear hormone receptor DAF-12 (Heterodera glycines), GAL4 fusion. activation, % at 6.8 µM. 1.8% of 370,000 active. HEK293 GAL4-hgDAF12 UAS-luciferase reporter, agonist luminescence; normalized to butyrate control;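 active means activation above a cutoff set at the mean of all screened compounds plus 3 SD, cut at about 10% in these data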;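 further: 0% = DMSO wells and 100% = sodium butyrate wells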
DAX1 inh-1 = DAX1 (NR0B1) inhibitors, primary screen, cell-based, HEK293, Gal4-DAX1, luciferase luminescence; Nuclear receptor subfamily 0 group B member 1 (Homo sapiens), P51843; HEK293 Gal4-DAX1 luciferase reporter; inhibition, % at 6.75 µM; 0.99% of 340,000 active; AID 504766, 2011;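 active means inhibition above the mean over all tested compounds plus 3 SD, cut at about 4.2% in these data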;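 further: 0% = DAX1-transfected cells with DMSO and 100% = empty-vector control cells with DMSO; inhibition shows as a rise in luminescence from relieved DAX1 repression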
Target sequence (P51843 207-470 limits assumed): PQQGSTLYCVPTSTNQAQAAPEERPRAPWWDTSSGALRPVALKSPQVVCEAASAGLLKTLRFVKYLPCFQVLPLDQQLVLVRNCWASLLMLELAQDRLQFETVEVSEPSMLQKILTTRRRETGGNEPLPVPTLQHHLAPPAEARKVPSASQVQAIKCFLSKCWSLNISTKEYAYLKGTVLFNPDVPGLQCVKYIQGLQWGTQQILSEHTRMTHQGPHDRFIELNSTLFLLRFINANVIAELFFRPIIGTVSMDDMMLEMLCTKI
hcDAF12 agonist = H. contortus DAF-12 nuclear receptor activators, primary screen, cell-based, luminescence, HEK293, lit1-tk-luc reporter; HEK293 hcDAF-12 lit1-tk-luc reporter; 0% DMSO, 100% Δ7-dafachronic acid; activation, % at 6.8 µM; 1.4% of 370,000 active;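 active means activation above the mean of all tested compounds plus 3 SD, cut at about 5.5% in these data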;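 further: 100% = response to 3 µM Δ7-dafachronic acid high control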
DAX1 inh-2 = DAX1 (NR0B1) inhibitors on StAR promoter, primary screen, cell-based, luminescence, SF-1 (NR5A1), full-length DAX-1; HEK293T StAR-luciferase reporter, SF-1/DAX-1 repression relief; inhibition, % at 6.8 µM; 1.1% of 370,000 active;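 active means inhibition above the mean over all tested compounds plus 3 SD, cut at about 3.6% in these data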;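 further: 0% = DAX-1 cells with DMSO and 100% = cells lacking DAX-1 with DMSO; higher inhibition means more luminescence from relief of DAX-1 repression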
DAX1 conf = DAX1 (NR0B1) inhibitors relieving SF-1 repression, confirmation, cell-based, luminescence, HEK293T, full-length DAX-1, SF-1 activated StAR promoter; HEK293T StAR-promoter luciferase reporter, SF-1/DAX-1 repression; AID 652134, 2013; inhibition, % at 6.8 µM; 87% of 2,400 active; shares compounds with DAX1 inh-2;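 active means inhibition above the average of every tested compound plus 3 SD, cut at about 3.8% in these data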;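 further: 0% = DAX-1 cells with DMSO and 100% = no DAX-1 control cells with DMSO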
Target sequence (P51843 whole entry, looked up): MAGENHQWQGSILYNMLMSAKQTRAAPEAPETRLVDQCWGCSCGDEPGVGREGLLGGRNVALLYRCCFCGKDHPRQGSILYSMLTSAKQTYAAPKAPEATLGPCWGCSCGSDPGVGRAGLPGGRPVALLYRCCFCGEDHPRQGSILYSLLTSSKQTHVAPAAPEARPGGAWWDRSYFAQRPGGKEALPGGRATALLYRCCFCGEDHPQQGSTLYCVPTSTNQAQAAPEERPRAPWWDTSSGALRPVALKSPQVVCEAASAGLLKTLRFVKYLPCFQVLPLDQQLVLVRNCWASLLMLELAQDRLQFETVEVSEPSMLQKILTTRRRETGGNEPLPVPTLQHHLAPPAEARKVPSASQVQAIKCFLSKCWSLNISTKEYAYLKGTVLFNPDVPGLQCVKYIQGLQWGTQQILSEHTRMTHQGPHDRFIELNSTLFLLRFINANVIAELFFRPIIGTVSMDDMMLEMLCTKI
SF1 mutant ctr = StAR reporter signal changes without DAX1, counter-screen for DAX1 inhibitor project, cell-based, luminescence, AF-2 mutant SF-1, transactivation. HEK293 StAR-luciferase, SF-1 AF2 mutant. shares compounds with DAX1 inh-2. inhibition, % at 6.8 µM. 78% of 2,400 active. AID 652136, 2013;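 active means inhibition above the mean of all tested compounds plus 3 SD, cut at about 3% in these data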;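 further: 0% = DAX-1 transfected cells with DMSO and 100% = cells without DAX-1 with DMSO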
LXR ag = LXR agonists, Gal4 luciferase reporter, confirmation, counter-screen for hcDAF-12 agonist project, cell-based, luminescence, HEK293, H. contortus campaign. shares compounds with hcDAF12 agonist. HEK293 Gal4-LXR tk-luc reporter, 24 h; normalized: DMSO 0%, positive control 100%. activation, % at 6.8 µM. 3,400 tested, under 10 active;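 active means mean percent activation of the reporter above a cutoff set as the average over tested compounds plus their standard deviation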
hcDAF12 conf = H. contortus DAF-12 receptor agonists, confirmation, cell-based, luminescence, HEK293, lit1-tk-luc, triplicate; shares compounds with hcDAF12 agonist; HEK293 hcDAF-12 lit1-tk-luc reporter; % of Δ7-dafachronic acid response; activation, % at 6.8 µM; 61% of 3,400 active;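 active means mean activation across triplicate tests above the threshold derived from the earlier primary screen, cut at about 5.5% in these data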;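 further: 0% = DMSO only wells and 100% = 3 µM Δ7-dafachronic acid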
hgDAF12 ag = H. glycines DAF-12 receptor agonists, confirmation, cell-based, luminescence, HEK293, GAL4-LBD fusion; shares compounds with hgDAF12 agonist; HEK293 GAL4-hgDAF12 luciferase reporter, agonist mode; percent of butyrate response; activation, % at 6.8 µM; 80% of 3,300 active; AID 743050, 2013;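 active means mean activation over triplicate wells above the hit cutoff derived from the earlier primary screen, cut at about 11% in these data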;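 further: 0% = DMSO low control and 100% = 2 mM sodium butyrate high control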
LXRb DAF12 ctr = LXR agonists, Gal4 luciferase reporter, confirmation, counter-screen for hgDAF-12 agonist project, cell-based, luminescence, HEK293, H. glycines campaign. shares compounds with hgDAF12 agonist. 3,300 tested, under 10 active. activation, % at 6.8 µM. AID 743051, 2013. 24 h;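 active means mean activation of the triplicate above a set limit carried over from the primary screen, none filed active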
Numbers without * were called inactive. A selection: hits, their analogues and other compounds. The true share with any hit is near 4.1%.

Results for O=C1C(=Cc2cccs2)CCc2ccccc21 ?
ssDAF12 agonist: 1.4*; hgDAF12 agonist: 18*; hcDAF12 agonist: 9.4*; DAX1 inh-2: 7.7*; DAX1 conf: 12*; SF1 mutant ctr: 6.2*; LXR ag: 2; hcDAF12 conf: 8.7*; hgDAF12 ag: 18*; LXRb DAF12 ctr: 1

What do the screens show for `CN1CCN(c2ccc(-c3cccc(NC(=O)COc4ccc(Cl)cc4)c3)nn2)CC1`?
ssDAF12 agonist: 1; hgDAF12 agonist: 14*; DAX1 inh-1: 1; hcDAF12 agonist: 3; DAX1 inh-2: 7.9*; DAX1 conf: 4.5*; SF1 mutant ctr: 2; hgDAF12 ag: 10; LXRb DAF12 ctr: 1

Results for Cc1cc(/C=C\c2ccccc2)nc2ccccc12 ?
ssDAF12 agonist: 1; hgDAF12 agonist: 15*; DAX1 inh-1: 5.6*; hcDAF12 agonist: 10*; DAX1 inh-2: 6.0*; DAX1 conf: 6.4*; SF1 mutant ctr: 4.1*; LXR ag: 1; hcDAF12 conf: 8.6*; hgDAF12 ag: 17*; LXRb DAF12 ctr: 0

What do the screens show for `CC(C)C(=O)Nc1ccc2nn(-c3ccccc3)nc2c1`?
ssDAF12 agonist: 1.0*; hgDAF12 agonist: 22*; DAX1 inh-1: 1; hcDAF12 agonist: 8.8*; DAX1 inh-2: 12*; DAX1 conf: 13*; SF1 mutant ctr: 7.3*; LXR ag: 2; hcDAF12 conf: 8.4*; hgDAF12 ag: 19*; LXRb DAF12 ctr: 1

Results for O=C(Nc1ccc(Cl)cn1)c1cccc(OCc2ccccc2)c1 ?
ssDAF12 agonist: -1; hgDAF12 agonist: 3; DAX1 inh-1: 0; hcDAF12 agonist: -2; DAX1 inh-2: 1

Results for Cc1nc(N)sc1-c1csc(Nc2ncccn2)n1 ?
ssDAF12 agonist: 0; hgDAF12 agonist: 16*; DAX1 inh-1: 1; hcDAF12 agonist: 4; DAX1 inh-2: 5.4*; DAX1 conf: 8.4*; SF1 mutant ctr: 4.8*; hgDAF12 ag: 13*; LXRb DAF12 ctr: 0

How did CCOC(=O)C1=CCN(S(=O)(=O)c2ccc(Cl)cc2)C1c1ccc(Cl)c(Cl)c1 (stereo not given) do in these assays?
ssDAF12 agonist: -1; hgDAF12 agonist: 1; hcDAF12 agonist: -2; DAX1 inh-2: -2

Results for COc1ccc(CNC(=O)N(C)C[C@@H]2OCc3ccccc3-c3c(n(C)c4ccccc34)C(=O)N([C@@H](C)CO)C[C@@H]2C)cc1 ?
ssDAF12 agonist: -1; hgDAF12 agonist: -2; hcDAF12 agonist: -2; DAX1 inh-2: -1

What do the screens show for `COc1cccc(OC)c1C(=O)Nc1cccc(-c2ccc(N3CCOCC3)nn2)c1`?
ssDAF12 agonist: -1; hgDAF12 agonist: 14*; DAX1 inh-1: 3; hcDAF12 agonist: 2; DAX1 inh-2: 5.1*; DAX1 conf: 4.0*; SF1 mutant ctr: 3.4*; hgDAF12 ag: 10; LXRb DAF12 ctr: 0

What do the screens show for `COc1ccc(C2=NN(S(C)(=O)=O)C(c3cccs3)C2)cc1` (stereo not given)?
ssDAF12 agonist: 0; hgDAF12 agonist: 5; DAX1 inh-1: 1; hcDAF12 agonist: 1; DAX1 inh-2: 3

Results for C/C(CC(=O)Nc1ccc(C)c(Cl)c1)=N\NC(=O)Cc1ccccc1 ?
ssDAF12 agonist: -1; hgDAF12 agonist: 1; DAX1 inh-1: -1; hcDAF12 agonist: -2; DAX1 inh-2: 0

How did CC1=Nc2ccccc2N=C(N)C1c1ccccc1 (stereo not given) do in these assays?
ssDAF12 agonist: 1.5*; hgDAF12 agonist: 18*; DAX1 inh-1: 1; hcDAF12 agonist: 7.4*; DAX1 inh-2: 5.1*; DAX1 conf: 3.7*; SF1 mutant ctr: 4.3*; LXR ag: 0; hcDAF12 conf: 3; hgDAF12 ag: 13*; LXRb DAF12 ctr: 0

Results for O=S(=O)(CC1NCc2ccccc21)NCc1ccc(F)cc1 (stereo not given) ?
ssDAF12 agonist: 1; hgDAF12 agonist: 1; hcDAF12 agonist: 2; DAX1 inh-2: 0

Results for O=C1c2ccccc2-c2nc3ccccc3n21 ?
ssDAF12 agonist: 0; hgDAF12 agonist: 1; DAX1 inh-1: 3; hcDAF12 agonist: 0; DAX1 inh-2: 0

What do the screens show for `COc1ccc2cc(-c3cc(C(=O)OCC(=O)Nc4c(C)n(C)n(-c5ccccc5)c4=O)c4ccccc4n3)ccc2c1`?
ssDAF12 agonist: 0; hgDAF12 agonist: 15*; DAX1 inh-1: -2; hcDAF12 agonist: 2; DAX1 inh-2: 4.8*; DAX1 conf: 11*; SF1 mutant ctr: 6.4*; hgDAF12 ag: 12*; LXRb DAF12 ctr: 1

Results for CCN(CC)c1ccc(C=NNC(=O)Cc2cc(=O)[nH][nH]2)c(O)c1 ?
ssDAF12 agonist: -2; hgDAF12 agonist: 0; hcDAF12 agonist: 1; DAX1 inh-2: 0
